High-throughput results deposited in PubChem BioAssay by several laboratories.
A selection: hits, their analogues and other compounds. The true share with any hit is near 3.5%.
Mcl1 Bid PPI = Mcl-1/Bid interaction inhibition. Q07820. TR-FRET Mcl-1/Bid-Dy647 peptide binding, 1536-well. inhibition, % at 21.7 µM. 0.97% of 220,000 active;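 active = compounds that cut the binding signal by more than half at the single screening dose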;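 also: His-tagged Mcl-1 with europium anti-His antibody binding Bid BH3 peptide; 0% = Mcl-1 plus peptide wells and 100% = peptide-only wells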
Mcl1-Noxa inh = Mcl-1/Noxa interaction inhibition. TR-FRET Mcl-1/Noxa peptide binding, 2 h. inhibition, % at 21.7 µM. 1.5% of 220,000 active. AID 1022;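 active = compounds that cut the protein-peptide binding signal by more than 50% relative to plate controls in a single-dose test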;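 also: His-tagged Mcl-1 with rhodamine Noxa BH3 peptide and terbium anti-His antibody; 0% = Mcl-1 plus Noxa peptide wells and 100% = peptide-only wells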
eIF4E 4G PPI = blocks eIF4E binding to eIF4G; 0.37% of 220,000 active; AID 782; P63073+Q04637; inhibition, % at 21.7 µM; TR-FRET eIF4E-eIF4GI(517-606) binding, 2 h;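 active = inhibition above about 30%, limit read from the data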;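 also: 0% = full FRET control wells and 100% = background wells lacking eIF4GI fragment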
14-3-3 Bad PPI = disrupts binding of bovine 14-3-3 zeta to phospho-Bad peptide. 0.71% of 220,000 active. TR-FRET 14-3-3zeta/Dy647-pBad peptide displacement, 1 h. P63103. inhibition, % at 21.7 µM;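 active = inhibition above about 70%, limit read from the data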;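 also: 0% = full 14-3-3 plus peptide FRET controls and 100% = background without 14-3-3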
Mcl-1 Bim block = disrupts Bim peptide binding to human Mcl-1; 0.1% of 190,000 active; inhibition, % at 10 µM; Bead-based flow cytometry, Bim peptide-Mcl-1 binding; in the data active = inhibition above about 40%;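 also: 0% = no compound tracer wells and 100% = peptide blocker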
Hck-Nef inh = inhibitors of human Hck kinase activated by Nef; inhibition, % at 20 µM; 0.68% of 220,000 active; Recombinant Hck-YEEI plus Nef, Z-Lyte FRET kinase assay;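 active = Hck-Nef kinase inhibition above about 50%, limit read from the data; inactive = inhibition below that limit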;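 also: 0% = DMSO with Hck plus Nef and 100% = Hck alone without Nef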
Target sequence (P08631 whole entry, looked up): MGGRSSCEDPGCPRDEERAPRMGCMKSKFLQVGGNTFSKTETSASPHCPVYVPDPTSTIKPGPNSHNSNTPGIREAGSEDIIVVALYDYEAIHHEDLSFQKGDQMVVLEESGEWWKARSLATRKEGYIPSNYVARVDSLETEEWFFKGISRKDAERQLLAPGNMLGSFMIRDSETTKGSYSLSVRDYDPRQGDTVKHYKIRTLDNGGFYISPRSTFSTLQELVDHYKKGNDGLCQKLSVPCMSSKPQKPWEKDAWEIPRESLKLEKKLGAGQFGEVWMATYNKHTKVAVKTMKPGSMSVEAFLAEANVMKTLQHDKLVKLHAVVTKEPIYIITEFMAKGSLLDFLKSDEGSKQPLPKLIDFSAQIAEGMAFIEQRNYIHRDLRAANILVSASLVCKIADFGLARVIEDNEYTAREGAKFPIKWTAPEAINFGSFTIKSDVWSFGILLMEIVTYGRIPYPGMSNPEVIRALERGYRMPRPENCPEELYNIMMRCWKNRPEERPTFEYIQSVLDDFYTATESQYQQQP
Numbers without * were called inactive; . = no result shown; [ ] = dose if it differs, or a comment.

SMILES | Mcl1 Bid PPI | Mcl1-Noxa inh | eIF4E 4G PPI | 14-3-3 Bad PPI | Mcl-1 Bim block | Hck-Nef inh
FCCN(CCF)c1cccc(Cl)c1 | -27.5 | 6.5 | -2.6 | 0.2 | . | 10.9
O=c1[nH]c2ccccc2n1CCCN1CCC(n2c(=O)[nH]c3cc(Cl)ccc32)CC1 | -9.4 | 23.2 | 0.1 | 92.3* | 0.0 | -3.3
CCN1CCN(Cc2ccc(OC(F)(F)F)cc2)CC1 | -6.7 | 19.0 | 0.4 | 85.0* | 0.0 | 0.0
COc1ccc(/C=C2/C(=O)NC(=S)N(C3CC3)C2=O)cc1CN1C(=O)c2ccccc2C1=O | 46.2 | 95.3* | 14.7 | 22.0 | 6.0 | 2.9
Brc1ccc(C2N3CCCN23)cc1 (configuration not stated) | -19.1 | -0.8 | 3.7 | -3.5 | -2.0 | 3.6
Cc1ccc(S(=O)(=O)N2CN3CCN(C3)C2)cc1 | 79.1* | 11.3 | 4.5 | -4.0 | -4.0 | 2.5
Nc1ccc2c(c1)Cc1ccccc1-2 | -51.2 | 54.5* | 4.0 | 1.4 | 0.0 | 0.9
Cn1c(O)c(C=NC2CCCCCC2)c(=O)[nH]c1=S | -22.7 | 7.0 | -2.1 | 1.6 | 0.0 | 12.4
COc1ccc(CCNCc2ccc(F)cc2)cc1OC | -0.4 | 6.5 | 0.8 | -10.2 | -1.0 | -2.1
Cc1nn(C)c(C)c1P(=S)(c1c(C)nn(C)c1C)N(C)C | -5.8 | -4.2 | -0.2 | 11.0 | 2.0 | -0.5
COc1ccc(-n2c(O)c(C(C)=NCCCn3ccnc3)c(=O)[nH]c2=O)cc1 | -62.1 | 3.9 | -8.4 | -4.1 | 0.0 | 0.3
CSc1nnc(C2CCNCC2)n1C | 3.6 | 25.1 | 5.6 | 87.2* | 0.0 | -1.5
CN1CCC(N(C)c2nc(-c3ccccc3)nc3ccccc23)CC1 | 5.0 | 51.8* | -0.1 | -1.9 | 0.0 | -0.6
C=CP(=O)(O)c1ccccc1 | 55.4* | 28.7 | -6.2 | 16.6 | -1.0 | -0.4
CN(C)c1ccc(/C=C2/C(=O)NC(=O)N(Cc3ccco3)C2=O)cc1 | -11.9 | 26.7 | 5.4 | -1.1 | 0.0 | 0.7
Cc1cccn2c(=O)c3cc(C(=O)N4CCC5(CC4)OCCO5)n(C)c3nc12 | 8.9 | 4.6 | -2.7 | 5.9 | -3.0 | 54.4*
O=C(Cc1ccccc1)OCn1nnc2ccccc2c1=O | 13.1 | -3.0 | 58.7*[fluorescence artefact?] | 17.9 | -5.0 | 5.4
Cc1nc2cc(F)ccc2n1C1CCN(Cc2nnnn2CCc2ccccc2)CC1 | 21.1 | 27.8 | -6.8 | 80.2* | 0.0 | 2.8
CN1CCN(c2ccc(C(N)=O)cc2N)CC1 | -18.0 | 15.1 | -0.3 | -10.2 | -7.0 | 0.1
C=C(C=O)CC1CC(O)[C@]2(C)OC3CC4OC5C[C@]6(C)O[C@]7(C)CCC8OC9C[C@]%10(C)OC%11C(C)=CC(=O)OC%11CC%10OC9C[C@@H](C)C8OC7CC6O[C@]5(C)CC5OC5C4OC3CC2O1 (some centres not stated) | 77.6* | 10.1 | 1.1 | 6.9 | -3.0 | 0.4
CSc1nc(N2CCN(C)CC2)c2ccccc2n1 | -16.1 | 10.2 | -1.6 | -4.5 | 0.0 | 4.7
Fc1ccc2c(c1)nnn2C1CCN(Cc2nnnn2C2CCCCC2)CC1 | -10.5 | 9.3 | -1.4 | 79.6* | -2.0 | 0.3
O=C1OCc2cc(N=Nc3c(O)[nH]c(=O)[nH]c3=O)ccc21 | -6.1 | -7.0 | 7.7 | 4.2 | . | 6.4
O=C1NC(=S)NC(=O)C1=Cc1cccn1-c1ccc(O)cc1 | -38.4 | 76.3* | 18.7 | 39.2 | 0.0 | 48.1
Cc1ccsc1C(=O)C1CCCN(Cc2cnc(N3CCCC3)s2)C1 (configuration not stated) | -14.9 | 7.2 | -3.0 | -1.6 | -1.0 | 19.4
SMILES | Mcl1 Bid PPI | Mcl1-Noxa inh | eIF4E 4G PPI | 14-3-3 Bad PPI | Mcl-1 Bim block | Hck-Nef inh
Cc1cc(C)cc(N2C(=O)/C(=C\c3ccc(N4CCN(C)CC4)o3)C(=O)NC2=S)c1 | -41.0 | -30.7 | -10.2 | -8.9 | . | 21.4
Cc1ccc(S(=O)(=O)N2CC2(C)CCl)cc1 (configuration not stated) | 11.3 | -7.9 | 5.0 | 2.4 | . | 13.0
CCOC(=O)c1nc2ccccc2c(=O)n1-c1ccc(C)cc1 | -4.8 | 5.8 | 1.4 | 8.4 | -1.0 | 0.0
COc1ccc(C2C(C(=O)N3CCC4(CC3)OCCO4)CC(=O)N2c2ccc(OC)cc2)cc1 (configuration not stated) | -2.5 | -16.9 | 3.4 | 1.0 | -2.0 | -4.2
CN1C(=O)/C(=C/c2cccn2-c2ccc3ccccc3c2)C(=O)NC1=S | -20.9 | 1.9 | 9.2 | 25.3 | 0.0 | 22.3
CSc1ccc(C(=O)C2CCCN(CCCn3cccn3)C2)cc1 (configuration not stated) | 65.2* | 30.5 | -1.8 | 29.7 | 0.0 | 19.0
CC(C)C1(C)N=C(c2ncccc2C(=O)O)NC1=O (configuration not stated) | 85.2* | 1.8 | 6.3 | 14.0 | -1.0 | 1.4
Nc1c(C(=O)NCc2ccco2)c2nc3ccccc3nc2n1CCN1CCOCC1 | -6.1 | 19.0 | 6.2 | -7.1 | 13.0 | 34.3
Cc1nc2cc(C(F)(F)F)ccc2n1C1CCN(Cc2nnnn2CCc2ccccc2)CC1 | -0.9 | 18.6 | 5.5 | 0.4 | -6.0 | 12.5
COc1ccc(CCNCc2ccccn2)cc1OC | 14.0 | 6.6 | 3.8 | 75.2* | -2.0 | 8.8
N#Cc1c(N2CCNCC2)nc(-c2ccco2)c2c1CCCC2 | 3.0 | 8.7 | -0.8 | 0.0 | . | 67.2*
Cc1ccccc1NC(=O)c1cc(-c2ccccc2)n(CCCN2CCOCC2)c1C | 63.3* | 4.2 | -3.2 | -8.1 | . | 7.0
Cc1ccccc1N1C(=O)NC(=O)/C(=C\c2ccc3c(c2)CCCN3Cc2ccccc2)C1=O | -51.6 | 38.4 | 0.6 | -4.8 | -20.0 | 6.7
O=c1cccc2n1CC1CC2CN(Cc2c(F)cccc2Cl)C1 (configuration not stated) | 2.9 | 19.6 | 2.5 | 76.5* | -3.0 | 0.3
CC(=O)OC1N=C(c2ccccc2Cl)c2cc(Br)ccc2NC1=O (configuration not stated) | -19.5 | 5.4 | -3.5 | -1.8 | . | 13.8
COc1cccc(N2CCN(Cc3ccc(Cl)cc3)CC2)c1 | 0.9 | . | -0.5 | 33.5 | -3.0 | -1.1
CN(C)C(=O)Oc1ccc(OCc2n(C)c3ccccc3[n+]2C)cc1 | -1.7 | 17.3 | -7.5 | -7.9 | -2.0 | 4.5
CCn1c(O)c(/C(C)=N/N2CCCCC2c2cccnc2)c(=O)[nH]c1=S (configuration not stated) | -20.7 | 12.2 | -9.2 | 0.4 | -11.0 | 1.4
CN(C)[C@@H]1C(=O)C(C(N)=O)=C(O)[C@@]2(O)C(=O)C3=C(O)c4c(O)cccc4[C@@](C)(O)[C@H]3[C@H](O)[C@@H]12 | 71.7* | 111.3* | 46.9* | 89.3* | 3.0 | 8.7
COc1cccc(N2CCN(Cc3cccc(Cl)c3)CC2)c1 | -19.6 | 19.9 | -3.5 | 79.8* | -5.0 | 3.8
